# Measurements reported in the supplement of paper PMC12282887.
# ± gives the standard deviation of the averaged measurements.
# Assays:
# Assay in all cases: promoter activity interaction Z-score (Lux/OD deviation from empty-vector control); higher = stronger promoter induction by the compound
# [1] = system: E. coli BW25113 acrABp lux reporter
# Procedure, shortened: (§1)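 Every compound was given at four 1:2 dilutions, in biological duplicates, to E. coli BW25113 carrying low-copy luxCDABE promoter reporters in wild-type or single-gene deletion backgrounds. Growth in 40 µl LB Lennox in 384-well plates at 37°C was followed by OD600 and luminescence readings every 30 min for 12 h, integrated over 0–8 h for wild type and 1–9 h for deletion strains, with wells below 10% of the median growth value excluded. Scores are Z-transformed residuals of growth-normalised luminescence fitted against a control.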
# [2] = system: E. coli BW25113 ompFp lux reporter
# Procedure, shortened: as §1
# [3] = system: E. coli BW25113 robp lux reporter
# Procedure, shortened: as §1
# [4] = system: E. coli BW25113 soxSp lux reporter
# Procedure, shortened: as §1
# [5] = system: E. coli BW25113 tolCp lux reporter
# Procedure, shortened: as §1
# [6] = 0.038 µg/ml, genetic background: wild type
# [7] = 0.038 µg/ml, genetic background: ΔmarA
# [8] = 0.038 µg/ml, genetic background: Δrob
# [9] = 0.038 µg/ml, genetic background: ΔsoxS
# [10] = 0.076 µg/ml, genetic background: wild type
# [11] = 0.076 µg/ml, genetic background: ΔmarA
# [12] = 0.076 µg/ml, genetic background: Δrob
# [13] = 0.076 µg/ml, genetic background: ΔsoxS
# [14] = 0.15 µg/ml, genetic background: wild type
# [15] = 0.15 µg/ml, genetic background: ΔmarA
# [16] = 0.15 µg/ml, genetic background: Δrob
# [17] = 0.15 µg/ml, genetic background: ΔsoxS
# [18] = 0.3 µg/ml, genetic background: wild type
# [19] = 0.3 µg/ml, genetic background: ΔmarA
# [20] = 0.3 µg/ml, genetic background: Δrob
# [21] = 0.3 µg/ml, genetic background: ΔsoxS
# [22] = 0.64 µg/ml, genetic background: wild type
# [23] = 0.64 µg/ml, genetic background: ΔmarA
# [24] = 0.64 µg/ml, genetic background: Δrob
# [25] = 0.64 µg/ml, genetic background: ΔsoxS
# [26] = 1.3 µg/ml, genetic background: wild type
# [27] = 1.3 µg/ml, genetic background: ΔmarA
# [28] = 1.3 µg/ml, genetic background: Δrob
# [29] = 1.3 µg/ml, genetic background: ΔsoxS
# [30] = 2.6 µg/ml, genetic background: wild type
# [31] = 2.6 µg/ml, genetic background: ΔmarA
# [32] = 2.6 µg/ml, genetic background: Δrob
# [33] = 2.6 µg/ml, genetic background: ΔsoxS
# [34] = 5.1 µg/ml, genetic background: wild type
# [35] = 5.1 µg/ml, genetic background: ΔmarA
# [36] = 5.1 µg/ml, genetic background: Δrob
# [37] = 5.1 µg/ml, genetic background: ΔsoxS
compound,measurement,setting,value
Cc1c(N)nc([C@H](CC(N)=O)NC[C@H](N)C(N)=O)nc1C(=O)N[C@H](C(=O)N[C@H](C)[C@@H](O)[C@H](C)C(=O)N[C@H](C(=O)NCCc1nc(-c2nc(C(=O)NCCC[S+](C)C)cs2)cs1)[C@@H](C)O)[C@@H](OC1OC(CO)C(O)C(O)C1OC1OC(CO)C(O)C(OC(N)=O)C1O)c1cnc[nH]1 (some centres not stated) [Bleomycin],promoter activity interaction Z-score,[1]; [6],-0.161 ± 0.17
same,promoter activity interaction Z-score,[1]; [7],-0.308 ± 0.65
same,promoter activity interaction Z-score,[1]; [8],0.154 ± 0.043
same,promoter activity interaction Z-score,[1]; [9],-0.147 ± 0.084
same,promoter activity interaction Z-score,[1]; [10],0.266 ± 0.09
same,promoter activity interaction Z-score,[1]; [11],0.659 ± 0.35
same,promoter activity interaction Z-score,[1]; [12],0.241 ± 0.055
same,promoter activity interaction Z-score,[1]; [13],0.604 ± 0.2
same,promoter activity interaction Z-score,[1]; [14],0.326 ± 0.0054
same,promoter activity interaction Z-score,[1]; [15],1.11 ± 0.37
same,promoter activity interaction Z-score,[1]; [16],0.351 ± 0.064
same,promoter activity interaction Z-score,[1]; [17],0.996 ± 0.83
same,promoter activity interaction Z-score,[1]; [18],2.43
same,promoter activity interaction Z-score,[2]; [6],-0.37 ± 0.33
same,promoter activity interaction Z-score,[2]; [7],-0.165 ± 0.44
same,promoter activity interaction Z-score,[2]; [8],0.0421 ± 0.23
same,promoter activity interaction Z-score,[2]; [9],-0.165 ± 0.021
same,promoter activity interaction Z-score,[2]; [10],0.414 ± 0.11
same,promoter activity interaction Z-score,[2]; [11],0.695 ± 0.073
same,promoter activity interaction Z-score,[2]; [12],0.642 ± 1
same,promoter activity interaction Z-score,[2]; [13],1.16 ± 0.21
same,promoter activity interaction Z-score,[2]; [14],0.0111 ± 0.27
same,promoter activity interaction Z-score,[2]; [15],1.52 ± 0.35
same,promoter activity interaction Z-score,[2]; [16],1.13 ± 1.2
same,promoter activity interaction Z-score,[2]; [17],0.608 ± 0.26
same,promoter activity interaction Z-score,[2]; [18],1.05
same,promoter activity interaction Z-score,[3]; [6],-0.227 ± 0.48
same,promoter activity interaction Z-score,[3]; [7],-0.244 ± 0.084
same,promoter activity interaction Z-score,[3]; [8],0.0423 ± 0.14
same,promoter activity interaction Z-score,[3]; [9],0.189 ± 0.027
same,promoter activity interaction Z-score,[3]; [10],0.47 ± 0.17
same,promoter activity interaction Z-score,[3]; [11],0.568 ± 0.18
same,promoter activity interaction Z-score,[3]; [12],-0.134 ± 0.47
same,promoter activity interaction Z-score,[3]; [13],0.996 ± 0.081
same,promoter activity interaction Z-score,[3]; [14],-0.644 ± 0.27
same,promoter activity interaction Z-score,[3]; [15],0.509 ± 0.081
same,promoter activity interaction Z-score,[3]; [16],-0.728 ± 0.72
same,promoter activity interaction Z-score,[3]; [17],-0.1 ± 0.21
same,promoter activity interaction Z-score,[3]; [18],0.543 ± 1.9
same,promoter activity interaction Z-score,[3]; [19],0.142
same,promoter activity interaction Z-score,[4]; [6],-0.0441 ± 0.22
same,promoter activity interaction Z-score,[4]; [7],0.0426 ± 0.088
same,promoter activity interaction Z-score,[4]; [8],0.0195 ± 0.2
same,promoter activity interaction Z-score,[4]; [9],0.0402 ± 0.048
same,promoter activity interaction Z-score,[4]; [10],0.138 ± 0.019
same,promoter activity interaction Z-score,[4]; [11],0.214 ± 0.083
same,promoter activity interaction Z-score,[4]; [12],-0.00506 ± 0.02
same,promoter activity interaction Z-score,[4]; [13],0.485 ± 0.32
same,promoter activity interaction Z-score,[4]; [14],-0.0277 ± 0.085
same,promoter activity interaction Z-score,[4]; [15],0.277 ± 0.053
same,promoter activity interaction Z-score,[4]; [16],0.343 ± 0.13
same,promoter activity interaction Z-score,[4]; [17],0.655 ± 0.09
same,promoter activity interaction Z-score,[4]; [18],0.33 ± 0.25
same,promoter activity interaction Z-score,[4]; [19],0.209 ± 0.081
same,promoter activity interaction Z-score,[4]; [20],0.169 ± 0.11
same,promoter activity interaction Z-score,[4]; [21],0.215
same,promoter activity interaction Z-score,[5]; [6],-0.575 ± 0.29
same,promoter activity interaction Z-score,[5]; [7],-0.641 ± 1.1
same,promoter activity interaction Z-score,[5]; [8],-0.352 ± 0.023
same,promoter activity interaction Z-score,[5]; [9],-0.761 ± 0.52
same,promoter activity interaction Z-score,[5]; [10],0.286 ± 0.074
same,promoter activity interaction Z-score,[5]; [11],-0.211 ± 0.3
same,promoter activity interaction Z-score,[5]; [12],-0.79 ± 0.62
same,promoter activity interaction Z-score,[5]; [13],0.828 ± 0.64
same,promoter activity interaction Z-score,[5]; [14],-0.851 ± 0.45
same,promoter activity interaction Z-score,[5]; [15],0.213 ± 1.1
same,promoter activity interaction Z-score,[5]; [16],0.777 ± 1.4
same,promoter activity interaction Z-score,[5]; [17],0.0492 ± 0.52
same,promoter activity interaction Z-score,[5]; [18],0.571 ± 0.23
same,promoter activity interaction Z-score,[5]; [19],0.356
same,promoter activity interaction Z-score,[5]; [20],-0.851 ± 0.56
same,promoter activity interaction Z-score,[5]; [21],1.73 ± 0.26
C[n+]1ccc(-c2cc[n+](C)cc2)cc1 [Paraquat],promoter activity interaction Z-score,[1]; [22],0.0325 ± 0.07
same,promoter activity interaction Z-score,[1]; [23],0.871 ± 1.1
same,promoter activity interaction Z-score,[1]; [24],0.287 ± 0.14
same,promoter activity interaction Z-score,[1]; [25],-0.155 ± 0.38
same,promoter activity interaction Z-score,[1]; [26],-0.0426 ± 0.21
same,promoter activity interaction Z-score,[1]; [27],0.412 ± 0.8
same,promoter activity interaction Z-score,[1]; [28],0.484 ± 0.32
same,promoter activity interaction Z-score,[1]; [29],0.177 ± 0.18
same,promoter activity interaction Z-score,[1]; [30],0.406 ± 0.016
same,promoter activity interaction Z-score,[1]; [31],0.865 ± 0.77
same,promoter activity interaction Z-score,[1]; [32],0.362 ± 0.13
same,promoter activity interaction Z-score,[1]; [33],0.148 ± 0.023
same,promoter activity interaction Z-score,[1]; [34],0.966 ± 0.12
same,promoter activity interaction Z-score,[1]; [35],0.0695 ± 0.017
same,promoter activity interaction Z-score,[1]; [36],1.06 ± 0.54
same,promoter activity interaction Z-score,[1]; [37],0.747 ± 0.85
same,promoter activity interaction Z-score,[2]; [22],0.528 ± 0.083
same,promoter activity interaction Z-score,[2]; [23],0.49 ± 0.27
same,promoter activity interaction Z-score,[2]; [24],0.489 ± 0.56
same,promoter activity interaction Z-score,[2]; [25],0.272 ± 0.36
same,promoter activity interaction Z-score,[2]; [26],0.484 ± 0.34
same,promoter activity interaction Z-score,[2]; [27],0.321 ± 0.0078
same,promoter activity interaction Z-score,[2]; [28],0.81 ± 0.54
same,promoter activity interaction Z-score,[2]; [29],0.308 ± 0.03
same,promoter activity interaction Z-score,[2]; [30],0.864 ± 0.28
same,promoter activity interaction Z-score,[2]; [31],0.472 ± 0.45
same,promoter activity interaction Z-score,[2]; [32],1.09 ± 0.6
same,promoter activity interaction Z-score,[2]; [33],0.514 ± 0.2
same,promoter activity interaction Z-score,[2]; [34],1.34 ± 0.52
same,promoter activity interaction Z-score,[2]; [35],0.867 ± 0.69
same,promoter activity interaction Z-score,[2]; [36],1.96 ± 1.2
same,promoter activity interaction Z-score,[2]; [37],-2.03
same,promoter activity interaction Z-score,[3]; [22],-0.182 ± 0.091
same,promoter activity interaction Z-score,[3]; [23],0.325 ± 0.15
same,promoter activity interaction Z-score,[3]; [24],0.533 ± 0.16
same,promoter activity interaction Z-score,[3]; [25],0.786 ± 0.081
same,promoter activity interaction Z-score,[3]; [26],0.394 ± 0.0088
same,promoter activity interaction Z-score,[3]; [27],-0.0344 ± 0.25
same,promoter activity interaction Z-score,[3]; [28],0.769 ± 0.054
same,promoter activity interaction Z-score,[3]; [29],1.6 ± 0.18
same,promoter activity interaction Z-score,[3]; [30],0.405 ± 0.13
same,promoter activity interaction Z-score,[3]; [31],-0.176 ± 0.36
same,promoter activity interaction Z-score,[3]; [32],-0.103 ± 0.18
same,promoter activity interaction Z-score,[3]; [33],0.939 ± 0.087
same,promoter activity interaction Z-score,[3]; [34],-1.49 ± 0.031
same,promoter activity interaction Z-score,[3]; [35],-1.22 ± 0.88
same,promoter activity interaction Z-score,[3]; [36],-1.65 ± 0.29
same,promoter activity interaction Z-score,[3]; [37],-2.13
same,promoter activity interaction Z-score,[4]; [22],2.83 ± 0.11
same,promoter activity interaction Z-score,[4]; [23],2.9 ± 0.097
same,promoter activity interaction Z-score,[4]; [24],3.15 ± 0.6
same,promoter activity interaction Z-score,[4]; [25],3.26 ± 0.44
same,promoter activity interaction Z-score,[4]; [26],4.46 ± 0.059
same,promoter activity interaction Z-score,[4]; [27],4.28 ± 0.14
same,promoter activity interaction Z-score,[4]; [28],5.3 ± 1.6
same,promoter activity interaction Z-score,[4]; [29],4.33 ± 0.021
same,promoter activity interaction Z-score,[4]; [30],6.809 ± 0.059
same,promoter activity interaction Z-score,[4]; [31],7.02 ± 1.1
same,promoter activity interaction Z-score,[4]; [32],7.7 ± 0.67
same,promoter activity interaction Z-score,[4]; [33],5.69 ± 0.3
same,promoter activity interaction Z-score,[4]; [34],13.3 ± 0.42
same,promoter activity interaction Z-score,[4]; [35],13.9 ± 0.57
same,promoter activity interaction Z-score,[4]; [36],13.2 ± 0.83
same,promoter activity interaction Z-score,[4]; [37],7.48 ± 0.55
same,promoter activity interaction Z-score,[5]; [22],0.284 ± 0.95
same,promoter activity interaction Z-score,[5]; [23],0.749 ± 0.29
same,promoter activity interaction Z-score,[5]; [24],0.775 ± 0.4
same,promoter activity interaction Z-score,[5]; [25],-0.838 ± 0.78
same,promoter activity interaction Z-score,[5]; [26],-0.11 ± 0.4
same,promoter activity interaction Z-score,[5]; [27],1.44 ± 1.1
same,promoter activity interaction Z-score,[5]; [28],0.62 ± 0.32
same,promoter activity interaction Z-score,[5]; [29],0.0157 ± 0.29
same,promoter activity interaction Z-score,[5]; [30],2.66 ± 0.41
same,promoter activity interaction Z-score,[5]; [31],3 ± 0.23
same,promoter activity interaction Z-score,[5]; [32],2.88 ± 0.087
same,promoter activity interaction Z-score,[5]; [33],-0.245 ± 1.2
same,promoter activity interaction Z-score,[5]; [34],3.73 ± 0.21
same,promoter activity interaction Z-score,[5]; [35],6.42 ± 0.38
same,promoter activity interaction Z-score,[5]; [36],3.99 ± 0.79
same,promoter activity interaction Z-score,[5]; [37],-0.515 ± 0.099
